# Where “and” joins values, the source holds several entries; their conditions need not be identical. Equal entries are not always repeated. Screen size: about 16,000 compounds; about 40 (0.2%) were called active. Roughly 1% stayed inconclusive and do not appear here. The entries come from a sample that favours actives as a whole. Values without a mark were called inactive. Calls follow the shape of the dose curve; as a rule, active = well fitted activation curve with a large enough effect; inconclusive = small, poorly fitted or top-dose-only effect, or another doubt; inactive = no such curve, though single readings can be large or run the other way.
# Target: Rap guanine nucleotide exchange factor 4 (Homo sapiens) (UniProt Q8WZA2)
# Sequence (Q8WZA2 whole entry, looked up): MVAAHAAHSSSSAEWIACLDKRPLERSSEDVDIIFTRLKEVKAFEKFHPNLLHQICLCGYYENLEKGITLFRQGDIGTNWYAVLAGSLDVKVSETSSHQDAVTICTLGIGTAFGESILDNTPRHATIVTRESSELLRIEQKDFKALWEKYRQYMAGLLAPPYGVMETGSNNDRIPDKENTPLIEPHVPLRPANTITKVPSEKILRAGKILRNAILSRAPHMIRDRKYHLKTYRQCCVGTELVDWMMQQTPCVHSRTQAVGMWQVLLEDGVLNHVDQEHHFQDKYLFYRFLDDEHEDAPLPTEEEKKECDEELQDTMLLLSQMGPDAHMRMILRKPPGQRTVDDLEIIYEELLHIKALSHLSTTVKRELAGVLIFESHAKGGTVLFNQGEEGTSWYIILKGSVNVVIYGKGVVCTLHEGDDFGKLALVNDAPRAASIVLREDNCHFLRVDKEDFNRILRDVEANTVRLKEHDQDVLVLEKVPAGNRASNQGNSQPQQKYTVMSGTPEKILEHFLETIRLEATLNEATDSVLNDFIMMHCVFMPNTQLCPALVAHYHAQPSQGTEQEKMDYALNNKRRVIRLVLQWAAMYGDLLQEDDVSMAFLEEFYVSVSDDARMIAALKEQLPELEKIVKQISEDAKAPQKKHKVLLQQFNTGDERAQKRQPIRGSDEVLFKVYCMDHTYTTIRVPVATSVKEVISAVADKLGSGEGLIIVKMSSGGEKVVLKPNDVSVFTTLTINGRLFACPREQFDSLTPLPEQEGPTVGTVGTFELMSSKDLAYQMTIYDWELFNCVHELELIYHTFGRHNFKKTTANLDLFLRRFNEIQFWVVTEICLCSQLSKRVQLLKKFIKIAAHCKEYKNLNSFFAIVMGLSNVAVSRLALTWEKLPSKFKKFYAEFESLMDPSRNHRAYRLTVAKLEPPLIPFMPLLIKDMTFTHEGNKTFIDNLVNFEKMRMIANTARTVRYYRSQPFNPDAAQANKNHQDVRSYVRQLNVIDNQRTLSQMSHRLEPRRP
# Assay: Validation qHTS for agonist of cAMP-regulated guanine nucleotide exchange factor 4 (EPAC2);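 as to activation: exchange makes BODIPY-GDP fluorescence drop when released from Rap1B; series mostly up to about 150 µM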
# Details: EPAC2 Rap1B BODIPY-GDP exchange, fluorescence; activation: stronger effect = higher value
# From the text: Principle Investigator: Xiaodong Cheng Ph.D.
# The University of Texas Medical Branch, […], TX
# In multi-cellular eukaryotic organisms, the effects of cAMP are transduced by two ubiquitously-expressed intracellular cAMP receptors, the classic protein kinase A/cAMP-dependent protein kinase (PKA/cAPK) and the more recently discovered exchange protein directly activated by cAMP/cAMP-regulated guanine nucleotide exchange factor (EPAC/cAMP-GEF). Both PKA and EPAC are ubiquitously expressed in all tissues, and an increase in intracellular cAMP levels will lead to the activation of both PKA and EPAC. Therefore, careful dissections of the individual role and relative contribution of EPAC and PKA within the overall cAMP signaling in various model systems are critical for further elucidating the mechanism of cAMP signaling. To date no EPAC-specific antagonists and agonist, as well as isoform-specific agonists have been reported, and developing EPAC-specific pharmacological probes to determine the physiological functions that EPAC play in the overall cAMP-mediated signaling remains a major challenge within the research field. Furthermore, identified regulators of EPAC may lead to new mechanism-based therapeutic strategies specifically targeting the EPAC / cAMP-signaling components as EPAC has been implicated to play important roles in major human pathological conditions such as diabetes, heart disease, and cancer.
# This qHTS will be used to screen the Molecular Libraries Small Molecule Repository (MLSMR) as a concentration-titration series using the NCGC unique quantitative screening (qHTS) platform to find activators for EPAC1. In addition, this assay will also be used as a counterscreen for the EPAC2 qHTS. This fluorescent based assay is developed and validated for EPAC1 that measures exchange using EPAC effector Rap1 complex with BODIPY-GDP, a GDP analog with a tethered fluorophores. Activators are identified by monitoring the change in fluorescence signal as the exchanged free BODIPY-GDP has a reduced fluorescence compared to Rap1-bound BODIPY-GDP. Increase in signal (activation) is the desired outcome for the EPAC1 agonist while no activity in this assay is desired for the EPAC2 agonist counterscreen.
# [1] de Rooij, J., Zwartkruis, F. J., Verheijen, M. H., Cool, R. H., Nijman, S. M., Wittinghofer, A., and Bos, J.L. (1998) Nature 396, 474-477.
# Briefly, three uL of reagents (100 nM EPAC2, 250 nM RAP1B-BODIPY-GDP, 50 uM GDP) were dispensed into a 1536-well Greiner black solid-bottom medium binding assay plate. Controls and test compounds (23 nL) were transferred to the plate via a Kalypsys pin tool equipped with a 1536-pin array. The plates were centrifuged at 1,000 rpm for 15 seconds followed by 5 minute incubation at room temperature. The assay plates were read at 5 minute intervals for 30 minutes in the ViewLux plate reader using 480nm excitation and 540nm emission filters. The results were normalized to the agonist positive control of 6.5 mM cAMP.
# % is scaled to controls: 0 for no effect and ±100 for the full control effect; potency is read from the fitted curve at half-maximal effect.
SMILES,activation,Potency
COc1ncc2nc(C)c(=O)n(Cc3cccs3)c2n1,-6.26%,
CN(C)C(=O)c1ccc(-c2cc(NCc3cccs3)ncn2)cc1,-16.8%,
CC(=O)[C@]1(O)Cc2c(O)c3c(c(O)c2[C@@H](O[C@H]2C[C@H](N)[C@H](O)[C@H](C)O2)C1)C(=O)c1c(O)cccc1C3=O,,100 µM (active)
CC(=O)Oc1ccc2c(c1)CC[C@@H]1[C@@H]2CC[C@]2(C)[C@@H](O)CC[C@@H]12,,44.7 µM (active)
CCCCCCCCCCCCCCCC[n+]1ccc(/C=C/c2c(C)[nH]c3ccccc23)cc1,-30%,
COc1cc(/C(C)=C/c2ccccc2)c2c(c1)oc1ccccc12,-19%,
CC(=O)O[C@H]1C[C@H]2CC[C@@H]3[C@H]4C[C@@H]([N+]5(C)CCCCC5)[C@@H](OC(C)=O)[C@]4(C)CC[C@@H]3[C@@]2(C)C[C@@H]1[N+]1(C)CCCCC1,-8.62%,
Cn1c2c(c(=O)c3ccccc31)C[C@@H](O)C(C)(C)O2,-9.21%,
O=C1[C@H](Cc2ccccc2)NC/C=C\C[C@@H](c2ccc(Cl)cc2)N1Cc1ccccc1,-43%,
CCNc1ncc2nc(-c3ccccc3)c(=O)n(CCc3ccccc3)c2n1,4.35%,
C[N+](C)(CCOc1ccccc1)Cc1cccs1,-2.61%,
CC(C)C[C@@H](CO)N1CCN(Cc2cccc(C#N)c2)CCC1=O,-27.7%,
Clc1ccc[n+](CCCCC[n+]2cccc(Cl)c2)c1,-27.9%,
COc1ccc2c(c1)-c1nc(-n3ncc(C(=O)NCC4CCCN(C)C4)c3C3CC3)ncc1CC2 (configuration not stated),1.91%,
COc1ccc(C(=O)N2CCC[C@@]3(CCN(c4ncccn4)C3)C2)cc1,-15.1%,
O=C(c1cc(C(F)(F)F)cc(C(F)(F)F)c1)N1CCC2(CCCN(Cc3ccccc3)C2)CC1,-6.26%,
CNc1ccnc(-c2cccc(NS(C)(=O)=O)c2)n1,1.54%,
COc1ccc(OC)c(CN2CCCC(c3nc(-c4ccncc4)ncc3-c3ccccc3C)C2)c1 (configuration not stated),-2.68%,
CN(Cc1ccco1)c1ncnc2ccc(-c3ccccc3C(F)(F)F)cc12,-4.16%,
CCN(CC)CCCC(C)Nc1ccnc2cc(Cl)ccc12 (configuration not stated),-8.87% and 0.526% and -22.7%,
Cc1cc2nc3c(=O)[nH]c(=O)nc-3n(C[C@H](O)[C@H](O)[C@H](O)CO)c2cc1C,,79.4 µM (active) and 100 µM (active)
O=S1(=O)CCOCCCN1Cc1cccc(F)c1,-1.25%,
COc1cccc(Cn2c(=O)c(C)nc3cnc(N4CCOCC4)nc32)c1,1.39%,
O=C(O)COc1ccc(CCNS(=O)(=O)c2ccccc2)s1,2.15%,
Cc1cccc(CN2Cc3cccc4c3[C@H](C=CC4)CC2=O)c1,-35.8%,
FC(F)OC(Cl)C(F)(F)F (configuration not stated),,31.6 µM (active)

SMILES,activation,Potency
CCNc1ncc2nc(-c3cccs3)c(=O)n(CCc3ccccc3)c2n1,-14%,
COc1ccccc1C1CN(CCNC(=O)c2ccc3c(c2)OCCO3)Cc2ccccc2O1 (configuration not stated),10.6%,
Cc1cc2nc3c(=O)[nH]c(=O)nc-3n(CC(O)C(O)C(O)CO)c2cc1C (configuration not stated),,89.1 µM (active)
COc1ccccc1CCNc1ncnc2sc(C(=O)N3CCCC3)c(C)c12,-2.93%,
CO[C@H]1[C@H](NC(=O)c2ccco2)c2ccccc2C12CCN(Cc1cnc(N(C)C)s1)CC2,-21.4%,
COc1cccc(-c2ccc3ncnc(NCc4cccnc4)c3c2)c1,-11%,
O=c1c(-c2ccc(Cl)cc2)nc2cnc(N3CCOCC3)nc2n1Cc1ccc(F)cc1,-11.5%,
Nc1cc(N)cc(N)c1,,50.1 µM (active)
Oc1cc(-c2nc3ccccc3s2)cc2c1OCCN(Cc1cccn1-c1ccccn1)C2,7.3%,
Nc1ncnc2c1ncn2[C@@H]1O[C@H](COP(=O)(O)OP(=O)(O)OP(=O)(O)O)[C@@H](O)[C@H]1O,1.95%,
Nc1ccc(O)cc1,25.8% and 23.8%,
Cc1noc(C)c1-c1nc(NCc2cccnc2)c2ccccc2n1,-6.22%,
C=CCN1[C@@H](Cc2ccccc2)COCCS1(=O)=O,-11.2%,
COc1ccccc1CN1[C@@H](CC(=O)O)c2ccccc2S1(=O)=O,-19.4%,
O=c1c(-c2ccccc2)nc2cnc(Oc3ccccc3)nc2n1Cc1cccs1,-18.6%,
COc1ccccc1CNc1ncncc1-c1ccccc1CN(C)C,-6.39%,
CCn1c(-c2ccccc2F)nc2cc(NC(C)=O)cc(C(=O)N3CCNC(=O)C3CC(=O)OC)c21 (configuration not stated),-2.82%,
O=C(O)[C@@H]1CN[C@@H](C(=O)O)C1,11.8%,
Cc1cc2c(c(-c3cnccn3)c1)OC(CNC(=O)c1ccc(-n3nc(C)cc3C)cc1)C2 (configuration not stated),-7.18%,
O=C(c1cccc(F)c1)N1CCC2(CC1)CN(c1ccccc1)C2,4.44%,
CC(=O)[C@]1(O)Cc2c(O)c3c(c(O)c2[C@@H](O[C@H]2C[C@H](N)[C@H](O)[C@H](C)O2)C1)C(=O)c1ccccc1C3=O,,100 µM (active)
CN(C)c1ccc(C(=C2C=CC(=[N+](C)C)C=C2)c2ccccc2)cc1,-24.7%,
CN(C)Cc1ccccc1-c1cncnc1Nc1ccncc1,2.36%,
CC[C@@]1(O)C[C@H](O[C@H]2C[C@H](N(C)C)[C@H](O[C@H]3C[C@H](O)[C@H](O[C@H]4CCC(=O)[C@H](C)O4)[C@H](C)O3)[C@H](C)O2)c2c(cc3c(c2O)C(=O)c2c(O)cccc2C3=O)[C@H]1C(=O)OC,26%,
CC(C)NC(=O)N1CCC2(CC1)CCN(S(=O)(=O)c1ccccc1)CC2,-7.09%,
OC(C1=C/C(=C\c2ccncc2)c2ccccc21)c1ccncc1 (configuration not stated),-21.2%,

SMILES,activation,Potency
CCOC(=O)CCC(=O)O[C@H]1C(O[C@@H]2C(C)[C@H](O[C@H]3C[C@@](C)(OC)C(O)C(C)O3)C(C)C(=O)OC(CC)[C@@](C)(O)C(O)[C@H](C)C(=O)C(C)C[C@]2(C)O)OC(C)CC1N(C)C (some centres not stated),-16.2%,
O=C(O)c1ccc2nc(-c3ccccc3)c(-c3ccccc3)nc2c1,11.6%,
O=c1[nH]c(=O)n(C2CC(O)C(CO)O2)cc1F (configuration not stated),-6.18%,
COCCn1c(=O)c(CCc2ccccc2)nc2cnc(N3CCN(C)CC3)nc21,-2.75%,
CO[C@H]1[C@H](NC(=O)c2ccsc2)c2ccccc2C12CCN(Cc1c(O)ccc3ccccc13)CC2,-7.57%,
COc1cccc(CNC(=O)c2c(OC)cc(=O)n3c2CCN(C(=O)c2cc(C)ccc2C)CC3)c1,-2.82%,
COc1ccc(CN([C@H](CO)CC(C)C)S(=O)(=O)N(Cc2ccccc2)[C@H](CO)CC(C)C)cc1,-27.3%,
Cc1c(C(=O)N(C)Cc2cscn2)sc2ncnc(NC[C@H]3CCc4ccccc4O3)c12,-2.34%,
CC1=CC(=O)c2ccccc2C1=O,-29.9%,
CC(C)C(C)/C=C/C(C)C1CCC2C3=CCC4CC(=O)CC[C@@]4(C)C3CC[C@]21C (some centres not stated),0.449%,
Nc1ncnc2c1ncn2[C@@H]1O[C@H](COP(=O)(O)OP(=O)(O)OP(=O)(O)OP(=O)(O)OC[C@@H]2O[C@H](n3cnc4c(N)ncnc43)[C@@H](O)[C@H]2O)[C@@H](O)[C@H]1O,12.8% and -62.2%,
CCN(CC)CCCC(C)Nc1cc(/C=C/c2ccccc2Cl)nc2cc(Cl)ccc12 (configuration not stated),16.5%,
Cc1c(C(=O)NCc2ccco2)cnn1-c1ncc2c(n1)-c1ccccc1CC2,-0.162%,
CCNc1ncc2nc(-c3cccs3)c(=O)n(CCC#N)c2n1,,50.1 µM (active)
Cc1ccc(C(C)CCN2CCOc3ccc(CN4CCOCC4)cc3C2)o1 (configuration not stated),1.95%,
CCOC(=O)C[C@H]1c2cc(F)ccc2S(=O)(=O)N1C1CCCC1,-9.78%,
CN(C)c1ccc(/C=C/c2c3ccccc3nc3ccccc23)cc1,-14.9%,
O=C(c1ccncc1)N1CCC2(CCCN(c3ccc(-c4ccccc4)cc3)C2)CC1,-3.07%,
COc1cccc2c1C(=O)c1c(O)c3c(c(O)c1C2=O)C[C@@](O)(C(C)=O)C[C@@H]3O[C@H]1C[C@H](N)[C@H](O)[C@H](C)O1,,100 µM (active)
Clc1cccc[n+]1CCc1ccccc1,-40.7%,
CC(C)C[C@@H](CC#N)N1CCN(Cc2ccccc2)CCC1=O,-11.1%,
Cc1cccnc1-c1cccc2c1OC(CNC(=O)C(=O)c1ccccc1)C2 (configuration not stated),-7.04%,
CCNc1ncc2nc(-c3cccc(C#N)c3)c(=O)n(Cc3cccc(OC)c3)c2n1,3.97%,
CCOC(=O)c1c[nH]c2cc(OCC(C)C)c(OCC(C)C)cc2c1=O,-9.73%,
OCCN(CCO)c1nc(N2CCCCC2)c2nc(N(CCO)CCO)nc(N3CCCCC3)c2n1,,112 µM (active) and 100 µM (active)
